Our source for the outcome and AC50 values is PubChem BioAssay AID2284366 (EPA ToxCast).

Results filed as inconclusive are left out. The source made the active and inactive calls. The calls were made as follows: active = hit-call score of the fitted dose curve at least 0.9, where 1 is the maximum; inconclusive = response in the unintended direction; inactive = score below 0.9.

The assay has as its system zebrafish Peroxisome Proliferator-activated Receptor gamma (PPARg), gene 557037. The assay can be described thus: ATG_zfPPARg_EcoTox2: Attagene TRANS-FACTORIAL EcoTox-2 HepG2 Assay for zebrafish Peroxisome Proliferator-activated Receptor gamma (PPARg). As for the experimental part:
ATG_EcoTox2 is a cell-based, multiplexed assay created by modifying the existing Attagene TRANS-FACTORIAL system to include a panel of nuclear receptors from some or all the following species: human (Homo sapiens), african clawed frog (Xenopus laevis), rainbow trout (Oncorhynchus mykiss), japanese medaka (Oryzias latipes), and zebrafish (Danio rerio). The ECOTOX2-FACTORIAL format uses HepG2, a human liver cell line, with measurements taken at 24 hours after chemical dosing in a 24-well plate. ATG_zfPPARg_EcoTox2 is one of 29 assay components calculated in the ATG_EcoTox2 assay. It is designed to make measurements of mRNA induction, a form of inducible reporter, as detected with fluorescence intensity signals by Reverse transcription polymerase chain reaction (RT-PCR) and Capillary electrophoresis technology.The assay endpoint ATG_zfPPARg_EcoTox2 was analyzed in the positive analysis fitting direction relative to DMSO as the negative control and baseline of activity. Using a type of inducible reporter, measures of mRNA for gain-of-signal activity can be used to understand the reporter gene at the transcription factor-level as they relate to the gene PPARg. Furthermore, this assay endpoint can be referred to as a primary readout, because this assay has produced multiple assay endpoints where this one serves a reporter gene function. To generalize the intended target to other relatable targets, this assay endpoint is annotated to the nuclear receptor intended target family, where the subfamily is non-steroidal.
Human liver HepG2 cells are transiently transfected with multiple reporter transcription units (MRTUs) in 6-well plates using FuGene 6 reagent (Roche; 3 ml FuGene/1 mg DNA). The MRTU constructs are regulated by a cis-regulating element (promoter). Each RTU expresses a GAL4-UAS that regulates the transcription of a nearby target reporter gene sequence. A major difference between the CIS and TRANS system is that in CIS activities of endogenous TFs are measured, whereas the TRANS assay evaluates changes in activities of exogenous, chimeric NR-Gal4 proteins. […] At the end of 24 hour incubation, total RNA was isolated using TriZol reagent (Invitrogen). The isolated RNA is then reverse-transcribed using oligo(dT) primer and Mo-MLV reverse transcriptase (Invitrogen) with DNAse I (Ambion) treatment for 30 min. The one-tenth of the produced cDNA was amplified by PCR using Taq DNA polymerase (Invitrogen) and two reporter sequence-specific primers. The PCR products were fluorescently labeled by primer extension with 6-arboxyfluorescein (6-FAM) 5'-labeled reporter sequence-specific primer (2 min at 95 C, 20 s at 68 C and 10 min at 72 C) and these products were digested with 5U of HpaI (New England Biolabs) for 2h at 37 C. The fragments were purified using Qiaquick PCR columns (Qiagen), analyzed on an ABI 3130xL genetic analyzer (Applied Biosystems) with peak positions identified by using a set of X-rhodamine (ROX)-labeled MapMarker1000 molecular weight standards (BioVentures). The raw capillary electrophoresis data was processed using Attagraph software (Attagene).
Take `CCCCOCN(C(=O)CCl)c1c(CC)cccc1CC`: the call was inactive.
In the case of `O=P(Oc1ccccc1)(Oc1ccccc1)Oc1ccccc1`, the AC50 was 13.2 µM (active).
As to `O=S(=O)(O)C(F)(F)C(F)(F)C(F)(F)C(F)(F)C(F)(F)C(F)(F)F`, the molecule was called inactive.
On the same count and under the same terms, the result for `O=C(O)C(F)(F)C(F)(F)C(F)(F)C(F)(F)C(F)(F)C(F)(F)C(F)(F)F` reads “inactive”.
Same read-out and setting: the result for `[Cl][Sn]([c]1ccccc1)([c]1ccccc1)[c]1ccccc1` reads “inactive”.

For orientation: AC50 means the concentration at which the activity in the assay is half-maximal.
